EBV LMP1 NFkB – Epstein-Barr LMP1 NF-kappaB reporter inhibition | LMP1-induced NF-kappaB luciferase reporter cells, luminescence | hit rate 0.69% among 350,000 | inhibition, % at 12.5 µM | AID 504558; in the data active means inhibition above about 41%; inconclusive means no clear call, values can overlap the other calls;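 further: 0% = neutral control wells and 100% = reference inhibitor control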
CF NFkB block – blocks PAF-induced NF-kB reporter in cystic fibrosis cells; KKLEB NF-kB-GFP reporter, GFP fluorescence overnight; inhibition, % at 5 µM; hit rate 0.86% among 360,000; AID 588850;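 active means at least 50% inhibition at 5 µM, scaled per plate between neutral and stimulator controls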;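 further: PAF is a Pseudomonas aeruginosa culture filtrate used as stimulus; plate controls were PAF-stimulated DMSO wells for no effect and unstimulated DMSO wells for full effect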
KKLEB tox – counter-screen for CF NF-kB inhibitors: cytotoxicity; hit rate 0.36% among 360,000; activity change (cytotoxicity), % at 5 µM; KKLEB CF airway cells viability, ATPlite luminescence, overnight; active compounds read low; cells stimulated with P. aeruginosa culture filtrate;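 active means corrected activity change at or below -50% at 5 µM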
Peg3 prom inh – inhibitors of Peg3 promoter; HeLa PEG-Prom luciferase reporter, luminescence, overnight; hit rate 1.7% among 360,000; inhibition, % at 20 µM;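 active means inhibition of at least 50% at 20 µM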
MITF TRPM1 inh – reduces MITF-dependent TRPM1 promoter luciferase signal | inhibition, % at 12.5 µM | hit rate 0.83% among 330,000 | SK-MEL-5 TRPM1 promoter luciferase, 24 h;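 active means mean inhibition across replicates of 60% or more, whatever share of single replicates reaches that level; inconclusive means some that reach 60%, reason not given; inactive means mean inhibition across replicates below 60%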
Shn3 inh set2 – reduces Shn3 3'UTR luciferase signal in osteoblasts; inhibition, % at 12.5 µM; hit rate 0.52% among 360,000; AID 588674; Clone20 osteoblast Shn3 3'UTR firefly luciferase, 24 h;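 active means mean inhibition of at least 75% with every replicate also reaching 75%; inconclusive means mean inhibition at least 75% but some replicate below; inactive means mean inhibition below 75%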;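 further: 0% = median of neutral control wells and 100% = pilot-screen positive control compound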
An asterisk follows results filed as active; ? = inconclusive; nt = no result given. Only some compounds are listed: those with a hit (about 2.9% of all), similar ones and a draw of the others.

SMILES | EBV LMP1 NFkB | CF NFkB block | KKLEB tox | Peg3 prom inh | MITF TRPM1 inh | Shn3 inh set2
O=C1C(Nc2ccccc2)=C(NS(=O)(=O)c2ccccc2)C(=O)c2ccccc21 | 0 | 31 | 14 | 2 | 51 | -6
CC1=NN(c2ccccc2)C(=O)/C1=C\C=C\c1ccccc1 | nt | -2 | 7 | 71* | nt | 15
COc1ccc(C(CNC(=O)c2ccc(S(=O)(=O)N3CCCC3)cc2)N(C)C)cc1OC (stereo not drawn) | 6 | -12 | 11 | 8 | 9 | -11
COc1cccc(/C=C/C(=O)OCC(=O)NCCCc2ccccc2)c1OC | 2 | 10 | 8 | -1 | -1 | 0
O=C(NC1CCCCC1)C(c1cccs1)N(C(=O)Cc1c[nH]c2ccccc12)c1ccc(F)cc1 (stereo not drawn) | -12 | 9 | 14 | 85* | 18 | 7
CCC(=O)Nc1ccc(Nc2nc(C)c([N+](=O)[O-])c(Nc3ccc(NC(=O)CC)cc3)n2)cc1 | 4 | 40 | -12 | 53* | 12 | 24
CCC1C/C(=C\c2cccnc2)C(=O)/C(=C/c2cccnc2)C1 (stereo not drawn) | 93* | 93* | -66* | 109* | 97* | 40
COc1cc(/C=N\NC(=O)c2ccc(Cn3nc([N+](=O)[O-])c(Cl)c3C)o2)ccc1O | 8 | -38 | 8 | 4 | 0 | 3
Cc1ccc(NC(=O)c2cc(N3C(=O)C=CC3=O)ccc2N2CCOCC2)cc1Cl | 1 | 30 | -9 | 93* | 78* | 76
CCCCC1CC2=C(C(=O)OC(C)(C)O2)C(c2ccc3ccccc3c2)O1 (stereo not drawn) | nt | 21 | -2 | 9 | nt | 9
OC(c1cc(C(F)(F)F)nc2c(C(F)(F)F)cccc12)C1CCCCN1 (stereo not drawn) | -15 | 29 | -20 | 93* | 36 | 21
CC1CCCC(NC(=O)NC(=O)CCl)C1C (stereo not drawn) | 10 | 16 | -9 | 51* | 71* | -1
CCNC(=O)CC1C(=O)N(CC)C(=S)N1NC(=O)c1cccnc1 (stereo not drawn) | 74* | 13 | 5 | 38 | -6 | 3
Cc1nc2c(-c3ccccc3)cnn2c(N)c1-c1ccccc1 | 3 | -15 | -65* | 40 | 6 | 16
CCOC(=O)c1c(-c2ccccc2)oc2ccc(O)c(CN3CCN(C)CC3)c12 | 22 | -6 | -4 | 54* | 19 | 1
CC(C)NC1CCC(Nc2ccnc3cc(Cl)ccc23)CC1 (stereo not drawn) | 8 | -9 | 2 | 12 | 25 | 75
CCN(CC)C(=O)c1cccc(-c2csc(C(C)(O)c3ccc(F)c(F)c3)n2)c1 (stereo not drawn) | nt | -36 | 8 | 28 | nt | 56
NC(=O)c1cnc(Cc2c[nH]c3ccccc23)c(I)c1 | nt | 7 | 0 | 12 | nt | 15
CC(C)=CCn1c2ccc(NC(=S)NC3CC3)cc2c(=O)n1C | nt | 12 | -11 | 4 | nt | -8
O=C1c2ccccc2C(=O)c2c1oc(C(F)(F)F)c2C(=O)c1ccccc1 | 68* | 90* | -82* | 94* | 103* | 91*
N/C(=N\OC(=O)c1ccc2ccccc2c1)c1ccccc1Cl | -67 | 37 | -9 | 81* | -76 | -89
COc1cccc(C(=O)/C=C/c2ccc(N3CCCCC3)c([N+](=O)[O-])c2)c1 | 1 | 25 | -34 | 66* | 11 | 2
COc1ccc(Nc2nc(N3CCCCC3)c3ccccc3n2)cc1 | 11 | 6 | -6 | 4 | 7 | 83
Cc1ccc(C)c(Cn2c3ccccc3c3cnn(CC(=O)NCc4ccccn4)c(=O)c32)c1 | -4 | -42 | 15 | -11 | 2 | 15
O=C(Nc1cccc2ccccc12)c1csc(COCCO)n1 | nt | 5 | 11 | -11 | nt | -53
SMILES | EBV LMP1 NFkB | CF NFkB block | KKLEB tox | Peg3 prom inh | MITF TRPM1 inh | Shn3 inh set2
COC(=O)[C@H]1C[C@H](OC(=O)Nc2cccs2)[C@@]2(O)CN(S(=O)(=O)c3ccc(C)cc3)CC2[C@H]1C(=O)OC (stereo partly drawn) | -17 | 11 | -6 | -7 | nt | 15
O=[N+]([O-])c1ccc(CSc2nnc(Cc3ccccc3)o2)cc1 | -12 | -12 | 4 | 8 | 6 | -4
C[C@H](CO)N1C[C@H](C)[C@@H](CN(C)C(=O)Nc2ccc(C(F)(F)F)cc2)Oc2c(NC(=O)NC3CCCCC3)cccc2C1=O | 7 | 4 | 1 | 7 | 1 | 17
Cc1ccc(S(=O)(=O)N2c3ccccc3-c3c(ssc3=S)C2(C)C)cc1 | 58* | 38 | -24 | 41 | 9 | 13
Cc1ccc(N=c2oc3cc(O)ccc3cc2C(N)=O)cc1 | 0 | 83* | -23 | -172 | -34 | -48
CCOC(=O)Cn1c(=NC(=O)c2ccc([N+](=O)[O-])s2)sc2ccccc21 | 12 | -3 | -6 | -9 | 73* | 15
CCNC(=O)C1(C)CCCN1C(=O)c1ccc2c(c1)OCO2 (stereo not drawn) | nt | 15 | 3 | 1 | nt | -21
COc1ccc(/C=C2\SC(=S)N(CCC(=O)NCCc3ccc(O)cc3)C2=O)cc1 | 0 | 7 | 3 | 102* | 6 | -8
Cc1ccnc(NC(=O)Nc2ccc(Br)cc2Cl)c1 | 48* | 7 | -2 | -187 | -14 | -45
Cc1onc(-c2ccccc2)c1C(=O)N1CCC(C)(C(=O)O)C1 (stereo not drawn) | nt | -24 | 8 | -9 | nt | -4
COc1ccc(NC2=Nc3ccccc3N3C2=Nc2c(c(C)nn2-c2ccc(C)cc2)C3c2cccnc2)cc1 (stereo not drawn) | -31 | -15 | 27 | 15 | 4 | -3
C[C@@H]1CN([C@@H](C)CO)C(=O)c2cc(NC(=O)Nc3ccccc3)ccc2O[C@H]1CN(C)C(=O)Nc1cccc2ccccc12 | 58* | -19 | -8 | 28 | 12 | 11
CSc1ccc(OC2(C)CCN(Cc3ccc(C(C)C)cc3)C2)cc1 (stereo not drawn) | nt | -28 | -6 | 8 | nt | -12
CCOC(=O)C1=CCC(c2ccc(CC)cc2)N(S(=O)(=O)c2ccc(C)cc2)C1 (stereo not drawn) | nt | 16 | -14 | 8 | nt | -4
COc1cccc(S(=O)(=O)Nc2ccc3c(c2)[C@H]2C[C@H](CC(=O)N[C@@H](C)c4ccccc4)O[C@H](CO)[C@H]2O3)c1 | -8 | -30 | 6 | -9 | nt | 14
O=C(CCCc1ccccn1)c1ccc(-c2ccccc2)cc1 | -15 | -21 | 12 | -305 | -73 | -25
CCCCCCCCSC1=CC(=O)C(OC)=C(OC)C1=O | -3 | 63* | -36 | 93* | nt | 95*
O=C(Nc1nc(-c2ccccn2)cs1)c1ccc(F)c(S(=O)(=O)N2CCOCC2)c1 | 26 | -7 | -2 | 36 | 67* | 94*
C[C@]12C=CC(=O)C=C1CC[C@@H]1C2[C@@H](O)C[C@@]2(C)C1CC[C@]2(O)C(=O)COC(=O)CCC(=O)O (stereo partly drawn) | 9 | 74* | 2 | -6 | -7 | 29
COc1ccc(C2=NN(C(=O)COC(=O)c3ccc(S(C)(=O)=O)c([N+](=O)[O-])c3)C(c3ccco3)C2)cc1 (stereo not drawn) | -3 | 84* | -80* | 94* | 81* | 66
O=C(Nc1cccc(C(F)(F)F)c1)Nc1nnc([C@H]2C[C@H](O)[C@@H](CO)O2)s1 | nt | 10 | -9 | 2 | nt | -9

Screening data: PubChem BioAssay, several laboratories
